Results from PubChem BioAssay (NCATS).
Inconclusive results are not listed. Calls of active or inactive are those of the source. Calls follow the shape of the dose curve; as a rule, active = well fitted inhibition curve with a large enough effect; inconclusive = small, poorly fitted or top-dose-only effect; inactive = no such curve, though single readings can be large or run the other way.

Test: Primary qHTS for inhibitors of nuclear receptor binding SET domain protein 2 (NSD2) in an RCH-ACV wild type WT cells (2C) (AID 1645877); also: nearly all actives have a fitted effect of over 70% in size
Conditions: RCH-ACV (leukaemia line) NSD2 WT (2C) viability, CellTiter-Glo, 72 h; series mostly up to 44.9 µM; activity change, negative = cell killing: at the top concentration
% is scaled to controls: 0 for no effect and ±100 for the full control effect.

Row | SMILES | outcome | activity change, negative = cell killing | Potency
1 | CCOc1nc2cccc(C(=O)O)c2n1Cc1ccc(-c2ccccc2-c2noc(=O)[nH]2)cc1 | inactive | – | –
2 | COC(=O)c1cc(CN2CCN(C(=N)N)CC2)cc(C(=O)N2CCN(C(=O)c3ccc(C(=N)N)cc3)CC2)c1 | inactive | – | –
3 | C=C1CC[C@@H]2[C@](C)(CO[C@@H]3O[C@H](CO)[C@@H](O)[C@H](O)[C@H]3O)CCC[C@@]2(C)[C@@H]1CCC1=CCOC1=O | – | -9.27% [at 17.3 µM] (inactive) | –
4 | O=C(/C=C/c1ccc(O)cc1)OC[C@H]1O[C@@H](OC(=O)/C=C/c2ccccc2)[C@H](O)[C@@H](O)[C@@H]1O | – | -25.3% [at 17.3 µM] (inactive) | –
5 | C=CC1(C)C=C2C(O)CC3C(C)(C(=O)O)CCCC3(C)C2CC1 (stereo unspecified) | inactive | – | –
6 | CCN(c1cc(C#CCN2CCOCC2)cc(C(=O)NCc2c(C)cc(C)[nH]c2=O)c1C)C1CCC(N(C)CCOC)CC1 (stereo unspecified) | – | – | inactive
7 | N#CCc1ccc(O)cc1O[C@@H]1O[C@H](CO)[C@@H](O)[C@H](O)[C@H]1O | – | 1.73% (inactive) | –
8 | C/C=C(\C)C(=O)OC[C@H]1O[C@H](O[C@H]2O[C@H](CO)[C@@H](OC(=O)/C(C)=C/C)[C@H](O)[C@H]2O[C@@H]2O[C@H](CO)[C@@H](O)[C@H](O)[C@H]2O)[C@H](O[C@@H]2O[C@H](CO)[C@@H](O)[C@H](O)[C@H]2O)[C@@H](O)[C@@H]1O | inactive [at 9.23 µM] | – | –
9 | COC12CC3C(C(C)C1=CC(=O)O2)C(O)C(OC(C)=O)C1C(C)(C)C(OC(C)=O)CCC31C (stereo unspecified) | inactive [at 17.3 µM] | – | –
10 | O=C(CCO[C@@H]1O[C@H](CO)[C@@H](O)[C@H](O)[C@H]1O)c1ccc(O)cc1 | – | -18.6% (inactive) | –
11 | COc1ccc(/C=C/C(=O)O[C@H]2[C@@H]3C=CO[C@@H](O[C@@H]4O[C@H](CO)[C@@H](O)[C@H](O)[C@H]4O)[C@@H]3[C@@]3(CO)O[C@@H]23)cc1O | inactive [at 17.3 µM] | – | –
